Source: PubChem BioAssay
INS promoter inh = TRM-6 insulin promoter activity inhibition; TRM-6 cells (human fetal islet line), insulin promoter-eGFP reporter, imaging; reporter expression induced with tamoxifen; inhibition, % at 2 µM; 130,000 tested, 0.9% active;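 active means inhibition above the mean plus 3 SD, with well images judged a real hit on visual review, cut at about 60% in these data, passing the limit was not always enough; inconclusive means inhibition over the cutoff but images rejected on review; inactive means inhibition not above the cutoff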
Autophagy HCS = alters autophagy in cells; calls only at 10 µM (by protocol); AID 463193; 190,000 tested, 0.98% active; MEF GFP-LC3 puncta imaging; test concentration mostly 10 µM;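 active means percentage of spot-positive cells more than 3 SD above its plate mean, without a fluorescence outlier flag or 80% toxicity; inconclusive means no clear call, values can overlap the other calls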
L major viab = Leishmania major promastigote growth inhibition; Leishmania major promastigotes, resazurin fluorescence viability; AID 1063; 200,000 tested, 9% active; inhibition, % at 10 µM; in the data active means inhibition above about 50%;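 further: promastigotes grown with compound for 44 hours at 28 °C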
bCat KO growth = beta-catenin-lacking colon tumor cell growth suppression. HCT116 beta-catenin knockout viability, CellTiter-Glo, 60 h; active compounds read low. viability, % at 10 µM. 140,000 tested, 1.5% active. AID 818;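 active means viability at or under a set limit, the compound median less 4 SD, cut at about 6% in these data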
Insulin prom up = MIN6 insulin promoter up-regulation; AID 1625; MIN6 insulin promoter-GFP reporter, high-content imaging; active compounds read high; 190,000 tested, 0.3% active; z-score at 5 µM;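 active means z-score above 3 at 5 µM with at least 500 cells counted in the well; inconclusive means wells under 500 cells, flagged as cytotoxic or low count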
HCT116 PTEN-null = suppresses growth of cells with PTEN deletion; 140,000 tested, 1.2% active; HCT116 PTEN-null viability, CellTiter-Glo, 60 h; active compounds read low; viability, % at 10 µM;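 active means viability at or below a set limit, 4 SD under the median of all tested compounds, cut at about 3.7% in these data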;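 further: PTEN knockout HCT116 line with beta catenin targeted HCT116 as companion control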
Hits are given with their value; 0 = inactive; ? = inconclusive; - = no result shown; + = active, no number. Shown are actives, neighbours in structure and some others; about 9.6% of the full set was active somewhere.

SMILES	INS promoter inh	Autophagy HCS	L major viab	bCat KO growth	Insulin prom up	HCT116 PTEN-null
CC1CN(C(=O)Nc2ccc3snnc3c2)c2ccccc21 (stereo unspecified)	-	0	51	0	0	0
COc1cc(/C=N/NC(=O)c2cn(-c3cccc(C)n3)cn2)ccc1O	-	0	98	-	0	-
COc1ccc(NC(=S)N2CCC(C(=O)N3CCCCCC3)CC2)cc1	-	0	0	0	0	0
Cc1onc(-c2c(Cl)cccc2Cl)c1C(=O)N1CCN(c2ccccc2)CC1	0	0	95.6	-	0	-
Cc1ccc(OCCn2cc(/C=C3\C(=O)NN(c4ccccc4)C3=O)c3ccccc32)cc1	0	0	0	0	0	0
CCOc1c(OC)ccc2c3c(c(=O)oc12)CCCC3	-	0	0	0.5	-	1.1
N#C/C(=C\c1cccnc1)c1nc2ccccc2[nH]1	-	-	-	-	0	-
Cc1cc(C(=O)CN2C(=O)C(=O)N(Cc3ccccc3)C2=O)c(C)n1CC1COc2ccccc2O1 (stereo unspecified)	0	0	0	-	0	-
CCOC(=O)N=Nc1c(O)n(CC(=O)OC)c2ccccc12	-	0	0	-	0	-
COc1cccc(N2CCN(CC(=O)Nc3ccc(SC(F)F)cc3)CC2)c1	-	0	0	0	0	0
COc1ccc(NC(=O)/C(C#N)=C/c2c(C)nn(-c3ccc(F)cc3)c2Cl)cc1Cl	0	0	96	0	0	0
Cn1c(SCC(=O)c2cc3ccccc3o2)nnc1-c1ccccc1	-	-	0	0	0	0
COc1cccc2[nH]c3c(N4CCN(Cc5ccc6c(c5)OCO6)CC4)ncnc3c12	0	0	89	0	0	0
CN1CCN(/C=N/C2=C(C#N)C(c3ccccc3)C3=C(CC(C)(C)CC3=O)O2)CC1 (stereo unspecified)	0	0	75	0	0	0
C[C@@H]1CC=C[C@H]2[C@H]1C(=O)N(Cc1ccccc1)[C@H]2c1ccc2ccccc2c1Br	-	-	-	-	0	-
CCc1cccc2c1NC(=O)[C@]21[C@@H]2C(=O)N(Cc3ccccc3)C(=O)[C@@H]2[C@@H]2CCCN21	-	0	0	0	0	0
COc1ccc(C2CC(c3cccs3)=NN2C(=O)CSc2nc3c(cnn3-c3ccccc3)c(=O)[nH]2)cc1 (stereo unspecified)	0	0	85	0	0	0
O=C(Nc1ccc(N2CCCC2)c(Cl)c1)c1ccco1	0	0	0	0	0	0
O=C(CCl)c1ccc2c(c1)CCN2C(=O)C1CC1	-	0	100	-	0	-
Cc1cccc(CN2CCN(C(=O)c3ccccc3F)CC2)c1	0	0	0	0	0	0
O=C(Nc1nc2ccccc2s1)C1CCCN1S(=O)(=O)c1ccc(Cl)cc1 (stereo unspecified)	0	0	99.3	0	-	0
CCN1CCN(c2ccc(S(=O)(=O)N3CCCC3)cn2)CC1	0	0	0	-	0	-
COc1ccc(-n2c(-c3ccc(Br)cc3)nc(=S)c3c2CCCC3)cc1	-	0	0	0	0	0
O=C(Cn1nc(CNc2ccc(Cl)cc2)[n+]2c1CCCCC2)c1ccc(Br)cc1	0	0	59	0	0	0
COc1ccc(C(=O)C2CCCN(Cc3ccc4nonc4c3)C2)cc1F (stereo unspecified)	-	0	91	-	0	-
SMILES	INS promoter inh	Autophagy HCS	L major viab	bCat KO growth	Insulin prom up	HCT116 PTEN-null
Cc1[nH]c2ccccc2c1CCN(Cc1cccs1)C(=S)Nc1ccccc1	0	0	0	-	0	-
COc1ccc(CCn2c(C)cc(C(=O)CCl)c2C)cc1OC	0	0	89	-	0	-
COc1cccc(/C=N/NC(=O)c2cnccn2)c1	0	0	0	0	0	0
Cc1cccc(-n2cnc(C(=O)O)c2)n1	0	0	0	-	0	-
CCC(C)(C)n1nnnc1C(c1cc2cccc(C)c2[nH]c1=O)N1CCCC1 (stereo unspecified)	0	0	0	0	0	0
CCn1c(SCc2nc3ccccc3[nH]2)nnc1-c1cccs1	0	+	0	0	0	0
O=C(Nc1nc2cc3c(cc2s1)OCCO3)c1ccc(N2C(=O)CCC2=O)cc1	-	-	-	-	0	-
CCCCC(=O)NC(c1ccc(OC)c(OC)c1)c1c(O)ccc2ccccc12 (stereo unspecified)	0	0	100	0	0	0
COc1ccc(CC2(C)OC(c3ccccc3)=NN2C(C)=O)cc1 (stereo unspecified)	0	0	53	0	0	0
Cc1cccc(CCNC(=O)C2CCN(S(=O)(=O)c3ccccc3)CC2)c1	0	0	0	-	0	-
